Measurements published in PubChem BioAssay (EPA / NIEHS).
Records with an inconclusive call do not appear. Calls of active or inactive are those of the source. The calls were made as follows, unless noted: active = hit-call score of the fitted dose curve at least 0.9, where 1 is the maximum; inconclusive = response in the unintended direction; inactive = score below 0.9.

Key:
[1] = TOX21_p53_BLA_p2_viability: Viability Assessment in the Tox21 HCT-116 p53 Agonism Beta-lactamase Assay, Phase 2 (AID 2283591);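 also: compound exposure lasted 16 h at 37 °C; actives lower the ATP signal meaning cytotoxicity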
In short: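 HCT-116 p53-bla cells (4000/well) rested 5 h at 37C, then received compounds in DMSO (217-fold dilution) for 16 h at 37C, 5% CO2. After the CCF4 read, CellTiter-Glo was added; ATP luminescence was read after 30 min at room temperature.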

[2] = TOX21_p53_BLA_p3_viability: Viability Assessment in the Tox21 HCT-116 p53 Agonism Beta-lactamase Assay, Phase 3 (AID 2283593);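 also: cells exposed to compound for 16 h before reading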
In short: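 HCT-116 cells (4000/well) rested 5 h at 37C, then got DMSO compounds by pin tool (217-fold dilution) for 16 h at 37C, 5% CO2. After the bla read, CellTiter-Glo was added and luminescence read at 30 min, room temperature.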

[3] = TOX21_p53_BLA_p4_viability: Viability Assessment in the Tox21 HCT-116 p53 Agonism Beta-lactamase Assay, Phase 4 (AID 2283597);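 also: hits lower the luminescence signal meaning cytotoxicity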
In short: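 Cells plated, 5 h pre-incubation; DMSO compounds pinned (217-fold dilution); 16 h, 37C/5% CO2; CCF4-AM 2 h RT; CellTiter-Glo 30 min RT; luminescence read.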

[4] = target: Cellular tumor antigen p53 (Homo sapiens) (UniProt P04637); experiment: TOX21_p53_BLA_p5_ratio: Tox21 HCT-116 p53 Agonism Beta-lactamase Assay, Ratio, Phase 5 (AID 2283599)
Sequence of Cellular tumor antigen p53 (Homo sapiens) (P04637 whole entry, looked up): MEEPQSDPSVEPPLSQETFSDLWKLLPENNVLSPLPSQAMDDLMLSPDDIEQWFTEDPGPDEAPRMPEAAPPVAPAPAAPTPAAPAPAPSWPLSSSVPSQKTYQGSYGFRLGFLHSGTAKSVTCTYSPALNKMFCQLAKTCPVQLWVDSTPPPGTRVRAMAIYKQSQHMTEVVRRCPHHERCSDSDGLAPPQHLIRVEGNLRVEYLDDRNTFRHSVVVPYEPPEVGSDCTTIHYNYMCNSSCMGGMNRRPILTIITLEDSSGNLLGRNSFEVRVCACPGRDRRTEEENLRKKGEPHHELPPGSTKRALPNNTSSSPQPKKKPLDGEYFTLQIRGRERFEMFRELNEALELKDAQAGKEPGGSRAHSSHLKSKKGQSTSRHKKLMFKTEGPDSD
In short: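 HCT-116 cells carrying a p53-inducible beta-lactamase reporter were seeded at 4000 cells/well and dosed after 5 h with compound in DMSO (217-fold dilution). After 16 h at 37C, CCF4-AM substrate was added for 2 h, and the 460/530 nm emission ratio was scored as gain-of-signal versus DMSO.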

[5] = TOX21_p53_BLA_p5_viability: Viability Assessment in the Tox21 HCT-116 p53 Agonism Beta-lactamase Assay, Phase 5 (AID 2283600)
In short: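 4000 cells/well; 5 h pre-incubation; DMSO compounds pin-transferred, 217-fold dilution; 16 h, 37C/5% CO2; CCF4-AM 2 h RT; CellTiter-Glo 30 min RT; luminescence.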

[6] = target: Cellular tumor antigen p53 (Homo sapiens) (UniProt P04637); experiment: TOX21_p53_BLA_p4_ratio: Tox21 HCT-116 p53 Agonism Beta-lactamase Assay, Ratio, Phase 4 (AID 2283601)
In short: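 HCT116 cells carrying an inducible beta-lactamase reporter were plated at 4000 cells/well, rested 5 h, then exposed to compounds in DMSO (217-fold dilution) for 16 h at 37C. CCF4-AM substrate was loaded 2 h at room temperature; 460/530 nm emission ratio scored gain-of-signal versus DMSO.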

[7] = target: Cellular tumor antigen p53 (Homo sapiens) (UniProt P04637); experiment: TOX21_p53_BLA_p3_ratio: Tox21 HCT-116 p53 Agonism Beta-lactamase Assay, Ratio, Phase 3 (AID 2283596)
In short: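 HCT116 p53-bla cells (4000/well) given compound in DMSO (217-fold dilution) after 5 h, incubated 16 h at 37C. CCF4-AM substrate 2 h at room temperature; 460/530 nm emission ratio, gain fitted against DMSO.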

[8] = ACEA_ER_AUC_viability: ACEA Biosciences xCELLigence Real-Time Cell Analysis on Estrogen Receptor Agonism for Viability (AID 2283782);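 also: continuous compound exposure with impedance area under curve over 80 h; hit means loss of impedance signal meaning reduced cell growth or viability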
In short: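 T-47D human breast cells in phenol red-free RPMI1640 with 10% charcoal-stripped FBS were dosed with an 8-point 1:4 dilution series from 100 uM top final concentration, in duplicate. Impedance-based growth was followed for 80 h; AUC analysed versus DMSO.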

[9] = CCTE_Harrill_HTTr_Apoptosis_MCF7: CCTE's 6-hour Apoptosis Assessment for the High-Throughput Transcriptomics (HTTr) Platform, in MCF-7 cells cultured in DMEM + 10% fetal bovine serum, Harrill Lab (AID 2284011; active = hit-call score of the fitted dose curve at least 0.9, where 1 is the maximum; inactive = score below 0.9)
In short: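 MCF-7 (DMEM + 10% FBS), 384-well; 8-pt dilution series, 6 h chemical exposure; caspase-3/7 activation via CellEvent Caspase 3/7 Green, HCI; bidirectional fit vs DMSO.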

Measured: AC50

CC(=O)CCC(C)=O
inactive: [1] | [2] | [3] | [4]

O=C(Cl)/C=C/C(=O)Cl
inactive: [1] | [2] | [3] | [4] | [5] | [6]

CC1NCCOC1c1ccccc1 (stereo unspecified)
inactive: [1] | [2] | [7] | [5] | [6]

CC(=O)O[C@H]1C[C@H](O[C@H]2[C@@H](O)C[C@H](O[C@H]3[C@@H](O)C[C@H](OC4CC[C@@]5(C)[C@H](CC[C@@H]6[C@@H]5CC[C@]5(C)[C@@H](C7=CC(=O)OC7)CC[C@]65O)C4)O[C@@H]3C)O[C@@H]2C)O[C@H](C)[C@H]1O[C@@H]1O[C@H](CO)[C@@H](O)[C@H](O)[C@H]1O (stereo partly specified)
active: [1] 99.4 nM | [2] 85.5 nM | [3] 137 nM | [5] 74.9 nM
inactive: [4]

NC(=O)CS(=O)C(c1ccccc1)c1ccccc1 (stereo unspecified)
inactive: [1] | [2] | [7] | [4] | [5]

Cc1cc(C)cc(C(=O)OC2C[C@H]3CC[C@@H](C2)N3C)c1 (stereo partly specified)
inactive: [1] | [2] | [3] | [5] | [6]

C=CC[C@]1(O)CC[C@H]2[C@@H]3CCC4=CCCC[C@@H]4[C@H]3CC[C@@]21C
inactive: [1] | [2] | [3] | [5]

CCCCCCC#N
inactive: [1] | [2] | [3] | [4] | [5]

C[C@]12CC[C@H]3[C@@H](CCC4=CC(=O)CC[C@@]43C)[C@@H]1CC[C@@H]2OC(=O)CCc1ccccc1
inactive: [1] | [2] | [3] | [4] | [5]

CCCN(CC1CC1)c1c([N+](=O)[O-])cc(C(F)(F)F)cc1[N+](=O)[O-]
active: [8] 25400 nM
inactive: [1] | [2] | [7] | [3] | [4] | [5] | [9]

CC1(C)C(/C=C(\Cl)C(F)(F)F)C1C(=O)OC(C#N)c1cccc(Oc2ccccc2)c1 (stereo unspecified)
inactive: [1] | [2] | [7] | [3] | [6]

Nc1ccccc1C(=O)O
inactive: [1] | [2] | [7] | [4] | [5] | [6]

Oc1c(Cl)c(Cl)cc(Cl)c1Cl
active: [7] 13400 nM | [4] 18700 nM | [6] 22600 nM
inactive: [1] | [2] | [3]

C[C@@H]1O[C@@H](O[C@@H]2C=C3CC[C@@H]4[C@H](CC[C@]5(C)[C@@H](c6ccc(=O)oc6)CC[C@]45O)[C@@]3(C)CC2)[C@H](O)[C@H](O)[C@H]1O
inactive: [7] | [6]
active: [1] 9.27 nM | [2] 13.4 nM | [3] 12.3 nM | [5] 10.8 nM

CC(C)(C)C(=O)Cl
inactive: [1] | [7] | [4] | [5] | [6]

O=[N+]([O-])O[C@H]1CO[C@H]2[C@@H]1OC[C@H]2O[N+](=O)[O-]
inactive: [1] | [7] | [6]

COc1cc(CC(C)N)cc2c1OCO2 (stereo unspecified)
inactive: [1] | [7] | [3] | [4] | [6]

CCCCCON=O
inactive: [1] | [7]

Nc1ccccc1Cl
inactive: [1] | [7] | [3]

COC(C)(C)CCCC(C)C/C=C/C(C)=C/C(=O)OC(C)C (stereo unspecified)
inactive: [1] | [7] | [3] | [4] | [5] | [6]

Oc1ccc2c3c1O[C@H]1[C@@H](O)CC[C@@]4(O)[C@@H](C2)N(CC2CCC2)CC[C@]314
inactive: [1] | [7] | [3] | [5] | [6]

CN(C)C(=O)Oc1cc(OC(=O)N(C)C)cc(C(O)CNC(C)(C)C)c1 (stereo unspecified)
inactive: [1] | [7] | [6]

CCCCCCCCP(=O)(O)O
inactive: [1] | [7] | [6]

CC(C)CCCCCOC(=O)c1ccccc1C(=O)OCCCCCC(C)C
inactive: [1] | [2] | [3] | [6]

C[C@H](CN1CCOCC1)C(C(=O)N1CCCC1)(c1ccccc1)c1ccccc1
inactive: [1] | [3]

CCCN(CCC)C(=O)Cc1c(-c2ccc(Cl)cc2)nc2ccc(Cl)cn12
inactive: [1] | [2] | [3] | [5] | [6]

CCCOC(=O)Cc1ccc(OCC(=O)N(CC)CC)c(OC)c1
inactive: [1] | [2] | [3] | [6]

CNC(=O)Oc1ccccc1C(C)C
inactive: [1] | [7] | [6]

CC(=O)[C@H]1CC[C@H]2[C@@H]3CC[C@H]4C[C@H](O)CC[C@]4(C)[C@H]3C(=O)C[C@]12C
inactive: [1] | [3]

CCC1(CC)C(=O)C=CNC1=O
inactive: [1] | [7] | [3] | [4] | [5] | [6]

O=[N+]([O-])c1ccccc1-c1ccccc1
inactive: [1] | [7] | [4] | [5]

C[C@H]1O[C@H](OC2[C@@H](O)[C@@H](O)C(O)[C@H](O)[C@H]2O)[C@@H](N)C[C@@H]1N=C(N)C(=O)O (stereo partly specified)
inactive: [1] | [2] | [4]

CCCCCCCC(=O)Cl
inactive: [1] | [2] | [4] | [5] | [6]

COC(=O)c1ccc(CBr)cc1
inactive: [1] | [2] | [3] | [5] | [6]

O=[N+]([O-])c1ccc(Cl)c(Cl)c1Cl
inactive: [1] | [2] | [4] | [5]

CCN(CC)CCOC(=O)C(C)(c1ccccc1)c1ccccc1
inactive: [1] | [3] | [4]

Cc1ccc2c(C)cccc2c1
inactive: [1] | [7] | [3] | [4] | [5] | [6]

C#CCOC(C(=O)OCCN(C)C)(c1ccccc1)c1ccccc1
inactive: [1] | [2] | [3] | [5] | [6]
